Molecules are shown by their SMILES. Activity calls are given as the source filed them. The calls were made as follows: active = hit-call score of the fitted dose curve at least 0.9, where 1 is the maximum; inactive = score below 0.9.

Retinoic acid receptor alpha (Homo sapiens), sequence (P10276 whole entry, looked up): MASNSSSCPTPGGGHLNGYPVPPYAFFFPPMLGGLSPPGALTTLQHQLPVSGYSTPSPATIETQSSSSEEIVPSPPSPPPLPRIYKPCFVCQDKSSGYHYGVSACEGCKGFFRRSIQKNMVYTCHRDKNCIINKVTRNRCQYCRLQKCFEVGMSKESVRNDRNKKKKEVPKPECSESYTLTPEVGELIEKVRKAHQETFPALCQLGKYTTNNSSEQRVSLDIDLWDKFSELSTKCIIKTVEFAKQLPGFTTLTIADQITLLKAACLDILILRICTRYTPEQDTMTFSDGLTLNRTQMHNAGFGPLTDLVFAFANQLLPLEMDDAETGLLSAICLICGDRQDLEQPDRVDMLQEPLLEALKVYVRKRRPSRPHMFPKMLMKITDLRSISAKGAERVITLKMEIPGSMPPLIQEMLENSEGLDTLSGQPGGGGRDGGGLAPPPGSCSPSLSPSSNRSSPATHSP

For this test, the target named is Retinoic acid receptor alpha (Homo sapiens) (UniProt P10276). Put plainly: ATG_DR5_RAR_CIS: Attagene CIS-FACTORIAL HepG2 Assay for human Retinoic Acid Receptor Alpha (RARE), DR5 submotif (AID 2282934).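 As to AC50: reporter responds to endogenous RAR alpha beta and gamma in HepG2 not RARA alone.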 Conditions: HepG2 Attagene cis-factorial RARE DR5 reporter, mRNA; actives raise or lower the signal. The procedure:
ATG_CIS is a cell-based, multiplexed-readout assay that uses HepG2, a human liver cell line, with measurements taken at 24 hours after chemical dosing in a 24-well plate.ATG_DR5_RAR_CIS is one of 52 assay component(s) measured or calculated from the ATG_CIS assay. It is designed to make measurements of mRNA induction, a form of inducible reporter, as detected with fluorescence intensity signals by Reverse transcription polymerase chain reaction (RT-PCR) and Capillary electrophoresis technology.Data from the assay component ATG_DR5_RAR_CIS was analyzed into 1 assay endpoint. This assay endpoint, ATG_DR5_CIS, was analyzed with bidirectional fitting relative to DMSO as the negative control and baseline of activity. Using a type of inducible reporter, measures of mRNA for gain or loss-of-signal activity can be used to understand the reporter gene at the transcription factor-level as they relate to the gene RARA and RARB and RARG. Furthermore, this assay endpoint can be referred to as a primary readout, because this assay has produced multiple assay endpoints where this one serves a reporter gene function. To generalize the intended target to other relatable targets, this assay endpoint is annotated to the nuclear receptor intended target family, where the subfamily is non-steroidal.
Human liver HepG2 cells are transiently transfected with multiple reporter transcription units (MRTUs) in 6-well plates using FuGene 6 reagent (Roche; 3 ml FuGene/1 mg DNA). The MRTU constructs are regulated by a cis-regulating element (promoter). […] A major difference between the CIS and TRANS system is that in CIS activities of endogenous TFs are measured, whereas the TRANS assay evaluates changes in activities of exogenous, chimeric NR-Gal4 proteins. […] At the end of 24 hour incubation, total RNA was isolated using TriZol reagent (Invitrogen). The isolated RNA is then reverse-transcribed using oligo(dT) primer and Mo-MLV reverse transcriptase (Invitrogen) with DNAse I (Ambion) treatment for 30 min. The one-tenth of the produced cDNA was amplified by PCR using Taq DNA polymerase (Invitrogen) and two reporter sequence-specific primers. The PCR products were fluorescently labeled by primer extension with 6-arboxyfluorescein (6-FAM) 5'-labeled reporter sequence-specific primer (2 min at 95 C, 20 s at 68 C and 10 min at 72 C) and these products were digested with 5U of HpaI (New England Biolabs) for 2h at 37 C. The fragments were purified using Qiaquick PCR columns (Qiagen), analyzed on an ABI 3130xL genetic analyzer (Applied Biosystems) with peak positions identified by using a set of X-rhodamine (ROX)-labeled MapMarker1000 molecular weight standards (BioVentures). The raw capillary electrophoresis data was processed using Attagraph software (Attagene).
In the case of `C#C[C@]1(O)CC[C@H]2[C@@H]3CCC4=CC(=O)CC[C@]4(C)[C@H]3CC[C@@]21C`, the result was inactive.

On to `O=C1C[C@@H]2OCC=C3CN4CC[C@]56c7ccccc7N1[C@H]5[C@H]2[C@H]3C[C@H]46`, for which the call was inactive. Same read-out and setting: the entry for `O=C(O)c1cc(I)cc(I)c1I` is “inactive”. For the molecule `O=c1[nH]c2ccccc2n1C1CCN(CCCC(c2ccc(F)cc2)c2ccc(F)cc2)CC1`, the concentration at half-maximal activity (AC50) was 5.87 µM (active). As for `Cc1ccc(OP(=O)(Oc2ccc(C)cc2C)Oc2ccc(C)cc2C)c(C)c1`, the molecule was called inactive. Same read-out and setting: the entry for `c1ccc2c(c1)Oc1ccccc1O2` is “inactive”; for `O=C(NC(=O)c1c(F)cccc1F)Nc1cc(Cl)c(Oc2ncc(C(F)(F)F)cc2Cl)c(Cl)c1` it is “inactive”. As to `N#CCCC(Br)(C#N)CBr` (stereo not given), the AC50 was 55.3 µM (active). Turning to `CN(N=O)c1ccc([N+](=O)[O-])cc1`, the molecule was called inactive.

Consider `N#Cc1ccc(Cl)cc1`, for which the call was inactive. As for `O=C1c2ccccc2C(=O)C1C(=O)C(c1ccccc1)c1ccc(Cl)cc1` (stereo not given), the AC50 was 8.58 µM (active).

Turning to `OC(Cc1ccccc1Cl)(Cn1[nH]cnc1=S)C1(Cl)CC1` (stereo not given), the molecule was called inactive.

For the molecule `C#CCOC(=O)/C=C(C)/C=C/CC(C)CCCC(C)C` (stereo not given), the call was inactive. For the molecule `Nc1ncn[nH]1`, the molecule was classed as inactive. On the same count and under the same terms, the entry for `Nc1ccc(-c2ccccc2)cc1` is “inactive”. Take `O=[N+]([O-])c1cc([As](=O)(O)O)ccc1O`: the outcome was inactive. On to `CC(c1ccc(O)cc1)c1ccc(O)cc1`, for which the call was inactive. For the molecule `Brc1ccc(Br)cc1`, the call was inactive. For the molecule `CC(C)C(C)(N)C#N` (stereo not given), the AC50 is 46.9 µM (active). As for `C[As+](C)(C)CC(=O)[O-]`, the molecule was classed as inactive. For `CC(C)(COCC1CO1)COCC1CO1` (stereo not given), the molecule was called inactive. `COc1nn(C(=O)NS(=O)(=O)c2ccccc2OC(F)(F)F)c(=O)n1C`: the call was inactive. On to `CC(C)CP(=S)(S)CC(C)C`, for which the result was inactive.

For `CCCCCCCCCCBr`, the result was inactive. In the case of `CN(C)CCN(C)C`, the molecule was called inactive. On the same count and under the same terms, under `CC1(C)[C@H](/C=C2\CCSC2=O)[C@@H]1C(=O)OCc1coc(Cc2ccccc2)c1` stands “inactive”; under `CCCCOP(=O)(CCCC)OCCCC`, “inactive”. In the case of `O=C(O)C1(c2ccc3c(c2)OC[C@H](Cc2ccc(-c4ccccc4)cc2)[C@H]3O)CCCC1`, the call was inactive.

Consider `O=S(=O)(F)C(F)(F)C(F)(F)C(F)(F)C(F)(F)F`, for which the molecule was classed as inactive. For `COC(=O)c1cc(Oc2ccc(Cl)cc2Cl)ccc1[N+](=O)[O-]`, the call was inactive. `CC(=O)CN(CC(C)=O)N=O`: the call was inactive. Consider `OC(c1ccc(Cl)cc1)(c1ccc(Cl)cc1)c1cccnc1`, for which the molecule was classed as inactive. For the molecule `FC(F)OCC(F)(F)C(F)(F)F`, the molecule was classed as inactive. As to `OC[P+](CO)(CO)CO`, the outcome was inactive. For the molecule `c1ccc(-c2cccc(-c3ccccc3)c2)cc1`, the outcome was inactive. Take `CCCCCCCCCCCCc1cccc(S(=O)(=O)O)c1`: the AC50 is 39.8 µM (active). Take `Clc1cc(C(Cl)(Cl)Cl)cnc1Cl`: the molecule was classed as inactive. The same measure, in the same setting: the entry for `NC(=O)CCl` is “inactive”; for `C=CC(F)(C(F)(F)F)C(F)(F)C(F)(F)F` (stereo not given) it is “inactive”.

For the molecule `O=[N+]([O-])c1cccc2ccccc12`, the molecule was called inactive.

For the origin of these results see PubChem BioAssay (EPA / NIEHS).
